Data on 38 compounds can be found in PubChem BioAssay.

Molecules are shown by their SMILES. The source made the active and inactive calls. How the calls were made is not given here.

Protein kinase 7 (PK7), Plasmodium falciparum 3D7 (PF3D7_0213400), sequence (Q7YTF7 1-343): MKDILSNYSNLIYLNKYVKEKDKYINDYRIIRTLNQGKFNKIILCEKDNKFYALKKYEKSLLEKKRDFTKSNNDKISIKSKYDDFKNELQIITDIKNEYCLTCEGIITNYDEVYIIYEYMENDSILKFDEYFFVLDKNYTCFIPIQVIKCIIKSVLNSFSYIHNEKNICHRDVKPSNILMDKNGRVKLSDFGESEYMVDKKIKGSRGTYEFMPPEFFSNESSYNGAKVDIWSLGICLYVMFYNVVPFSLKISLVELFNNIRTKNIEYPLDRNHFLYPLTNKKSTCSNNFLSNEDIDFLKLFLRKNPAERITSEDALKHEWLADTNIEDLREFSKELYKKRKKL

This test concerns the target Protein kinase 7 (PK7), Plasmodium falciparum 3D7 (PF3D7_0213400) (UniProt Q7YTF7). Description: inhibition of Plasmodium PK7 catalytic activity – biochemical, TCAMS antimalarial set, Kinase-Glo luminescence (AID 1159587). The settings on record: recombinant PfPK7, Kinase-Glo ATP depletion luminescence.
On to `Cc1[nH]nc2ccc(-c3cc(OC[C@@H](N)Cc4ccccc4)cnc3-c3cc4ccccc4s3)cc12`, for which the outcome was inactive.
Consider `Cc1ccc(Nc2c3ccccc3nc3ccc(C)cc23)cc1`, for which the outcome was inactive.
Turning to `NS(=O)(=O)c1cccc(N=Cc2c(O)[nH]c3ccc(S(=O)(=O)Cc4c(Cl)cccc4Cl)cc23)c1`, the outcome was inactive.
As for `CCNC(=O)Nc1ccc(N(C)c2ccnc(Nc3ccc(CS(C)(=O)=O)cc3)n2)cc1`, the result was inactive.
Consider `CCN(CC)CCCC(C)Nc1nc(C=Cc2ccc(Br)cc2)nc2cc(Cl)ccc12` (stereo not drawn), for which the outcome was inactive.
Consider `COc1ccc(NC(=O)c2ccc(-c3cccc(OCc4ccccc4)c3)cc2)cc1N1CCN(C)CC1`, for which the outcome was inactive.
Under `CN(C)CC(O)COc1ccc(Nc2ncc([N+](=O)[O-])c(Nc3ccccc3O)n2)cc1` (stereo not drawn) stands “inactive”.
Under `CCc1cc2c3c(N)nc(N)nc3ccc2n1C(C)(C)C` stands “inactive”; under `CC(Sc1n[nH]c(-c2ccccc2Br)n1)C(=O)Nc1ccc(F)cc1` (stereo not drawn), “inactive”; under `O=c1c2cccnc2sn1-c1ccccc1`, “inactive”.
`O=C(CN1C(=O)CC1S(=O)(=O)Cc1ccco1)NCCCCCCc1ccc(F)cc1` (stereo not drawn): the result was inactive.
As for `CCN(CC)CCNC(=O)c1ccc(N=Cc2c(O)[nH]c3ccc(S(=O)(=O)Cc4c(Cl)cccc4Cl)cc23)cc1`, the result was inactive.
`N#Cc1ccc(C(=O)Nc2cc(-c3cccc(O)c3)cc3[nH]ncc23)cc1`: the result was inactive.
As for `Cc1ccc(Nc2nc3cc(Nc4ccnc(Nc5cccc(CS(C)(=O)=O)c5)n4)ccc3o2)cc1`, the entry is “inactive”.
`C[C@H]1CN(Cc2ccc(-c3cccc(CNC(=O)c4cccc(C(=O)c5ccc(Cl)c(Cl)c5)c4)c3)s2)CCN1`: the result was inactive.
For the compound `COc1cc2c(cc1C(F)(F)F)N(C(=O)Nc1ccc(Br)cn1)CC2`, the result was inactive.
For `Brc1ccsc1-c1nc(NC2CCN(Cc3ccccc3)CC2)no1`, the outcome was inactive.
For `Clc1ccc(C=NNc2ccnc3cc(Cl)ccc23)cc1`, the result was inactive.
Under `Cc1cccc(Cn2ccc3c(N)nc(N)nc32)c1` stands “inactive”; under `Cc1nc(Nc2ccc(F)cc2)nc(N2CCc3ccccc3[C@@H]2C)c1C`, “inactive”.
Regarding `Fc1ccccc1C=NNc1ccnc2cc(Cl)ccc12`, the outcome was inactive.
Take `c1ccc2c3c([nH]c2c1)C(c1ccc2c(c1)CCO2)N(c1ncnc(N2CCN(CCCN4CCOCC4)CC2)n1)CC3` (stereo not drawn): the outcome was inactive.
Consider `COc1c(C2CCN(CCCCNC(=O)C=Cc3ccccc3C(F)(F)F)CC2)ccc2c1CCCC2`, for which the result was inactive.
Under `CCS(=O)(=O)c1ccc(OC)c(Nc2nccc(-c3c(-c4cccc(NC(=O)c5c(F)cccc5F)c4)nn4ncccc34)n2)c1` stands “inactive”; under `Clc1cccc(C=NNc2ccnc3cc(Cl)ccc23)c1`, “inactive”; under `C[C@@H]1CN(c2ccc3[nH]cc(Sc4ccc(-c5cccs5)cc4)c3c2)C[C@H](C)N1`, “inactive”.
Regarding `O=[N+]([O-])c1ccc(-n2nc(-c3cccnc3)n(Cc3ccco3)c2=S)c(Cl)c1`, the outcome was inactive.
Regarding `COc1cc(Nc2nccc(-c3c(-c4cccc(NC(=O)c5c(F)cccc5F)c4)nn4ncccc34)n2)cc(OC)c1OC`, the result was inactive.
For the compound `Cn1cccc1C(=O)Nc1cccc(-c2nn3ccccc3c2-c2ccnc(Nc3ccc4c(c3)OCCO4)n2)c1`, the result was inactive.
Turning to `CC(C)CN1C(=O)C(c2ccc(F)c(F)c2)=C(O)C1c1ccccc1` (stereo not drawn), the result was inactive.
Consider `Cc1ccc(Cn2ccc3c4c(N)nc(N)nc4ccc32)cc1`, for which the outcome was inactive.
With `O=C(Nc1ccccc1)Nc1cccc(-c2nn3c(OCCN4CCCC4)cccc3c2-c2ccncc2)c1`, the result was inactive.
Under `Cc1ccc(-n2c(C)cc(C(=O)CN3C(=O)NC(Cc4ccccc4)C3=O)c2C)cc1` (stereo not drawn) stands “inactive”; under `Cc1csc2nc(C(C)c3ccc(NC(=O)c4cccs4)cc3)oc(=O)c12` (stereo not drawn), “inactive”.
As for `Cc1nc2ccccc2n1C1C[C@H]2CC[C@@H](C1)N2CCC1(c2ccccc2)CCN(C(=O)Nc2ccc(C(F)(F)F)cc2)CC1` (stereo partly drawn), the entry is “inactive”; as for `COc1cc(Cc2cnc(N)nc2N)ccc1OCc1csc(-c2ccc(Cl)cc2)n1`, “inactive”; as for `CCn1c(-c2nonc2N)nc2c(-c3cc4ccccc4s3)ncc(C(=O)N3CCC(N)C3)c21` (stereo not drawn), “inactive”.
As for `Cc1ccccc1Cn1ccc2c3c(N)nc(N)nc3ccc21`, the outcome was inactive.
